# Assay results reported in PubChem BioAssay (EPA / NIEHS).
# The source made the active and inactive calls. Rule for the calls: active = hit-call score of the fitted dose curve at least 0.9, where 1 is the maximum; inactive = score below 0.9.
# Assay: CEETOX_H295R_OHPROG: CeeTox H295R High-throughput Steroidogenesis Assay for OH-Progesterone (OHPROG) (AID 2283435)
# Details: actives raise or lower the signal
# Experimental: CEETOX_H295R is a cell-based, multiplexed-readout assay that uses H295R, a human adrenal gland cell line, with measurements taken at 48 hours after chemical dosing in a 96-well plate.CEETOX_H295R_OHPROG is one of 23 assay component(s) measured or calculated from the CEETOX_H295R assay. It is designed to make measurements of hormone induction, a form of inducible reporter, as detected with absorbance signals by HPLC-MS-MS technology.Data from the assay component CEETOX_H295R_OHPROG was analyzed into 1 assay endpoint. This assay endpoint, CEETOX_H295R_OHPROG, was analyzed with bidirectional fitting relative to DMSO as the negative control and baseline of activity. Using a type of inducible reporter, gain or loss-of-signal activity using HPLC-MS-MS was used to understand synthesis of 17alpha-hydroxyprogesterone in H295R cell line at 48hr of chemical exposure. To generalize the intended target to other relatable targets, this assay endpoint is annotated to the steroid hormone intended target family, where the subfamily is progestagens.
# Cell culture and media preparation procedures were conducted in accordance with OECD Test No. 456 guidelines, with minor modifications. H295R cells (ATCC CRL-2128) were expanded for 5 passages and frozen in batches in liquid nitrogen. Prior to the steroidogenesis assay, H295R cells were thawed and passed at least 4 times. The maximum passage was 10. Cells were maintained in a 1:1 mixture of DMEM/F12 supplemented with 5ml/L ITS+ Premix (BD Bioscience) and 12.5 ml/L Nu-Serum (BD Bioscience). After seeding cells into 96-well plates at 50-60% confluency, cells were allowed to adhere overnight. Prior to chemical testing, culture medium was replaced with 175 uL medium containing 10 uM forskolin to stimulate steroidogenesis for 48 hours. Following prestimulation, forskolin medium was replaced with medium containing test chemical solubilized in DMSO (ensuring a final concentration of 0.1% DMSO). Test chemicals were incubated for 48 hours, then the medium was removed and split into 2 vials containing approximately 75uL each, and stored at -80 C prior to hormone analysis. For steroid quantification, media samples were shipped to OpAns, LLC (Durham, NC) on dry ice, and samples were thawed to room temperature prior to liquid-liquid extraction. Steroid hormones were extracted from media samples using methyl tertbutyl ether (MTBE). An extra derivatization with dansyl chloride was included for estrogen (estrone and estradiol) detection only. Steroid hormones were separated by HPLC, eluted using a reverse phase C18 gradient with electrospray positive ionization, followed by quantification by tandem mass spectrometry (MS/MS). Data were acquired on a MassHunter Workstation Acquisition version B03.01 (Agilent Technologies, Inc.) and processed using MassHunter Quantitative Analysis for QQQ. Accuracy was determined for each hormone analyte from 3 standards to determine upper and lower limits of quantification (ULOQ and LLOQ, respectively) using a 7-point standard curve. Precision and accuracy of the extraction and quantification methods were calculated as the percent relative standard deviation (%RSD) of the spiked standards and percent spiked standard recovered, respectively. […] Test medium was removed following chemical exposure, and cell viability was evaluated in the same wells by MTT. MTT procedures were as follows: after removal of test medium, 500 uL of 0.5 mg/ml of 3-[4,5-dimethylthiazol-2-y]2,5-diphenyltetrazoliumbromide solution was added to the cells. Following a 4-hour incubation at 37 C and 5% CO2 to allow formazan-crystal formation, the MTT solution was removed and blue formazan salt crystals were solubilized using 500uL anhydrous isopropanol with shaking for 20 minutes. Absorbance was read at 570 and 650nm using a Packard Fusion microplate reader. Background correction of absorbance units was used to determine percent change relative to controls. […]
Compound,outcome,AC50
CCOC(=O)C1=NN(c2ccc(Cl)cc2Cl)C(C)(C(=O)OCC)C1 (configuration not stated),inactive,–
COc1ccc(-c2coc3cc(O)cc(O)c3c2=O)cc1,–,7.4 µM (active)
CN(C)c1ccc2nc3ccc(=[N+](C)C)cc-3sc2c1,inactive,–
C=C[C@@]1(C)CC(=O)[C@]2(O)[C@@]3(C)[C@@H](O)CCC(C)(C)[C@@H]3[C@H](O)[C@H](OC(C)=O)[C@@]2(C)O1,–,0.799 µM (active)
COc1ccc(C(=O)c2ccccc2)c(O)c1,inactive,–
O=C(OCc1ccccc1)c1ccc(O)cc1,–,13.5 µM (active)
Cc1ccc([N+](=O)[O-])cc1N,–,18.8 µM (active)
CC(C)(C)NC(=O)[C@H]1CC[C@H]2[C@@H]3CC[C@H]4NC(=O)C=C[C@]4(C)[C@H]3CC[C@]12C,inactive,–
C=CC(=O)OCCCCCCOC(=O)C=C,inactive,–
CC(C)(c1ccccc1)c1ccc(Nc2ccc(C(C)(C)c3ccccc3)cc2)cc1,–,0.359 µM (active)
O=C(O)c1cc(O)c2ccccc2c1O,inactive,–
CCN1CN(CC)CN(CC)C1,inactive,–
